The text below walks through data of the supplement of paper PMC6555819.

Common to all, as to assay: PBM binding z-score (relative to random genomic background probes); higher = stronger binding; sequences stand for … in GC…GCGATTGACAGCGTAGAATGAAGG
For experiment [1], the system named is RARb homodimer (NR concentration 270 nM). In short, it runs like this: (§1)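 On custom Agilent 4×180K arrays, double-stranded probes with 34-nt variable regions carried direct-repeat seeds, single-nucleotide variants, half-site ablations or random human genomic background. Ligand-free nuclear receptor dimers were applied for 1 h, and binding was read with antibodies against each partner (one per run). Binding z-scores come from regression-normalized fluorescence, with the random background probes as reference.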

For experiment [2], the system named is RARg:RXRa (NR concentration 270 nM, RXRa partner concentration 90 nM). In a few lines: as §1
Experiment [3] has as its system RARg homodimer (NR concentration 270 nM). In a few lines: as §1
Experiment [4] relates to RXRa DBDmut IVT, anti-RXR (DBD mutation: RXRa K156A/R161A, NR concentration 90 nM). In short, it runs like this:
as §1

Experiment [5] deals with RXRa homodimer (NR concentration 180 nM). In a few lines: as §1
Experiment [6] has as its system THRa:RXRa (NR concentration 90 nM, RXRa partner concentration 90 nM). In short, it runs like this:
as §1

Experiment [7] concerns THRa homodimer (NR concentration 90 nM). In short, it runs like this:
as §1

Experiment [8] has as its system VDR homodimer (NR concentration 270 nM). In short, it runs like this: as §1

For the sequence TCATCTAGGTAAAGGTGAAAGTCGAACGATATGA, the PBM binding z-score in experiment [1] amounted to 1.65; in experiment [2], 1.58; in experiment [3], 1.28; in experiment [4] it was 0.923; in experiment [5], 2.08; in experiment [6], 1.75. For the same sequence, the PBM binding z-score turned out to be 0.0366 in experiment [7] and 0.215 in experiment [8].
Take GCTATTAGTTCAAAGGGCAACCGAATGATTCTCG: the PBM binding z-score in experiment [1] came to 2.95; in experiment [2], 3.39; in experiment [3], 2.76; in experiment [4], 3.02; in experiment [5] it was 4.05; in experiment [6] it was 1.74. For the same sequence, the PBM binding z-score in experiment [7] is -0.325; in experiment [8], 1.87.
For CGTAGTTGGTCAGGAGGTCACACACCGGATATGA, the PBM binding z-score worked out at 4.25 in experiment [1]; 5.01 in experiment [2]; 4.39 in experiment [3]; 0.895 in experiment [4]; 4.57 in experiment [5]; 3.46 in experiment [6]. Also, the figures for the PBM binding z-score in experiment [7] and in experiment [8] were 2.18 and 3.08, respectively.
With CCTACTGGGCCAAAGGTCAATGATTCCAATGCTC, the PBM binding z-score was 4.35 in experiment [1]; 5.54 in experiment [2]; 4.85 in experiment [3]; 0.831 in experiment [4]; 5.74 in experiment [5]; 3 in experiment [6]. Moreover, the PBM binding z-score was found to be 0.607 in experiment [7] and 1.25 in experiment [8].
On to CAAACTAGGTCAAGGTCAAAGGCGGTTTGTGCCA, for which the PBM binding z-score in experiment [1] worked out at 5.02; in experiment [2], 6.14; in experiment [3] it was 6.63; in experiment [4] it was 3.02; in experiment [5] it was 5.77; in experiment [6] it was 4.38. For the same sequence, the PBM binding z-score in experiment [7] is 3.55; in experiment [8] it was 3.92.
For the sequence CCTCGGAGGACAGAAGGTCAGACCTGTCCGCTTT, the PBM binding z-score in experiment [1] was found to be 3.7; in experiment [2], 3.17; in experiment [3], 3.3; in experiment [4], 0.392; in experiment [5], 2.08; in experiment [6] it was 2.39. Also, the PBM binding z-score was -0.0906 in experiment [7] and 0.229 in experiment [8].
As to ACTAGCTGGCCAAGTTTGGGTCACTCAAACAAAG, the PBM binding z-score in experiment [1] was 1.35; in experiment [2], 0.786; in experiment [3], 0.564; in experiment [4], -0.366; in experiment [5], 0.323; in experiment [6], 1.82. The values for the PBM binding z-score in experiment [7] and in experiment [8] were 0.793 and -0.123, respectively.
